Laboratory results as given in the supplement of paper PMC10849652.
Targets with a hit are over-represented here; the source holds about 8,800 in all. About 0.5% of all pairs of compound and target were hits.

Legend:
Assay in all cases: log2 fold change, soluble protein after heating vs DMSO (PISA); higher = thermal stabilisation; K562 lysate, 10 uM; active = over 0.2 and 3.5 SD of the protein, either way, in both replicates (recomputed)
[1] = compound: C#Cc1cccc(Nc2ncnc3cc(OCCOC)c(OCCOC)cc23)c1 [erlotinib]
Outline: (§1)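 Log-two fold change in thermal stability relative to solvent controls is reported from duplicates. For each sample, crude K562 extract from dounce-homogenised pellets in PBS pH 7.4 with 1 mM MgCl2, at 1 mg/mL protein, was treated with 10 μM compound for 30 min. Aliquots heated for 3 min across 48°C-58°C were pooled, brought to 0.5% NP-40 at 4°C and cleared at 21,000xg for 90 min. The supernatant was quantified by TMTpro 16plex LC-MS/MS with channel sums equalised.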

[2] = compound: C/C(=N\NC(=O)C1=CC(=CC=C1)S(=O)(=O)N2CCOCC2)/C3=C(C=CC(=C3)Cl)O
Outline: as §1

[3] = compound: C1=CC(=CC=C1C2=NC3=C(N2)C=C(C=C3)C(=O)N)OC4=CC=C(C=C4)Cl
Outline: as §1

[4] = compound: C1=CC2=C(C=CC(=C2)/C=C\3/C(=O)NC(=NCC4=CC=CS4)S3)N=C1
Outline: as §1

[5] = compound: C1=CC=C(C=C1)C2=NC(=C(N2)C3=CC=NC=C3)C4=CC(=C(C=C4)Cl)O
Outline: as §1

[6] = compound: C1=CC=C2C(=C1)C3=NNC4=CC=CC(=C43)C2=O
Outline: as §1

[7] = compound: C1CCN(C1)C(=O)NC2=CC=CC(=C2)NC3=NC=C(C(=N3)NCCC4=CN=CN4)Br
Outline: as §1

[8] = compound: C1CN(CCC1(CC2=CC=C(C=C2)Cl)N)C3=NC=NC4=C3C=CN4
Outline: as §1

[9] = compound: C1COCCN1CCN2C3=CC=CC=C3N=C2NC(=O)C4=CC(=CC=C4)[N+](=O)[O-] [IRAK-1-4 Inhibitor I]
Outline: as §1

[10] = compound: C1=CC2=NC=CN=C2C=C1/C=C/3\C(=O)NC(=O)S3
Outline: as §1

Measured: log2 fold change

SNRPD2 (UniProt K7EJB5)
inactive: [1] -0.076 | [2] 0 | [3] -0.036 | [4] -0.106 | [5] -0.12 | [6] 0.055 | [7] 0.088 | [8] 0.037 | [9] -0.03

TAF11 (UniProt Q15544)
Sequence of UniProt Q15544 (Q15544 whole entry, looked up): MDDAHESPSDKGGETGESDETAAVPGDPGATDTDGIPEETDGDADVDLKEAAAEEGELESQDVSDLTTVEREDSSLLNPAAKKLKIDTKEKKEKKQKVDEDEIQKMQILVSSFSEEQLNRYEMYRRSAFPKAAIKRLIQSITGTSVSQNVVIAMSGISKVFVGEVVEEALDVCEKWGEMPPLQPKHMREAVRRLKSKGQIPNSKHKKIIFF
inactive: [2] 0.174 | [4] -0.144 | [5] -0.04 | [6] 0.124 | [7] -0.242 | [8] 0.071 | [9] 0.051

SHB (UniProt Q15464)
Sequence of UniProt Q15464 (Q15464 whole entry, looked up): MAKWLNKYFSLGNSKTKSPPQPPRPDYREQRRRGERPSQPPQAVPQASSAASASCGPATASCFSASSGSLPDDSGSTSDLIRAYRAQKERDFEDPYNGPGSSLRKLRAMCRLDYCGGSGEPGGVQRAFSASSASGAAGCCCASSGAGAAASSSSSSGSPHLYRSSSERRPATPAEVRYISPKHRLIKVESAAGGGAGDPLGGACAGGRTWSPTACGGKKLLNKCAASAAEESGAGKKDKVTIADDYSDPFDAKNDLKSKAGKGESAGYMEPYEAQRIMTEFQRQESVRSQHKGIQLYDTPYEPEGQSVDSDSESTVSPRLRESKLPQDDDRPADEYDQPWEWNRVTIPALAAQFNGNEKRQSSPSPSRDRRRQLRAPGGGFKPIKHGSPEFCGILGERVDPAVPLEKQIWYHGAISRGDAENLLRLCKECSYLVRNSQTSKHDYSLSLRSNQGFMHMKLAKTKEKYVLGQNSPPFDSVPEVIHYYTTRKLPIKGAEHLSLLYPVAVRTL
inactive: [1] 0.003 | [3] 0.033 | [5] -0.014 | [9] -0.067

SMARCA4 isoform 4 (UniProt P51532)
Sequence of UniProt P51532 (P51532 whole entry, looked up): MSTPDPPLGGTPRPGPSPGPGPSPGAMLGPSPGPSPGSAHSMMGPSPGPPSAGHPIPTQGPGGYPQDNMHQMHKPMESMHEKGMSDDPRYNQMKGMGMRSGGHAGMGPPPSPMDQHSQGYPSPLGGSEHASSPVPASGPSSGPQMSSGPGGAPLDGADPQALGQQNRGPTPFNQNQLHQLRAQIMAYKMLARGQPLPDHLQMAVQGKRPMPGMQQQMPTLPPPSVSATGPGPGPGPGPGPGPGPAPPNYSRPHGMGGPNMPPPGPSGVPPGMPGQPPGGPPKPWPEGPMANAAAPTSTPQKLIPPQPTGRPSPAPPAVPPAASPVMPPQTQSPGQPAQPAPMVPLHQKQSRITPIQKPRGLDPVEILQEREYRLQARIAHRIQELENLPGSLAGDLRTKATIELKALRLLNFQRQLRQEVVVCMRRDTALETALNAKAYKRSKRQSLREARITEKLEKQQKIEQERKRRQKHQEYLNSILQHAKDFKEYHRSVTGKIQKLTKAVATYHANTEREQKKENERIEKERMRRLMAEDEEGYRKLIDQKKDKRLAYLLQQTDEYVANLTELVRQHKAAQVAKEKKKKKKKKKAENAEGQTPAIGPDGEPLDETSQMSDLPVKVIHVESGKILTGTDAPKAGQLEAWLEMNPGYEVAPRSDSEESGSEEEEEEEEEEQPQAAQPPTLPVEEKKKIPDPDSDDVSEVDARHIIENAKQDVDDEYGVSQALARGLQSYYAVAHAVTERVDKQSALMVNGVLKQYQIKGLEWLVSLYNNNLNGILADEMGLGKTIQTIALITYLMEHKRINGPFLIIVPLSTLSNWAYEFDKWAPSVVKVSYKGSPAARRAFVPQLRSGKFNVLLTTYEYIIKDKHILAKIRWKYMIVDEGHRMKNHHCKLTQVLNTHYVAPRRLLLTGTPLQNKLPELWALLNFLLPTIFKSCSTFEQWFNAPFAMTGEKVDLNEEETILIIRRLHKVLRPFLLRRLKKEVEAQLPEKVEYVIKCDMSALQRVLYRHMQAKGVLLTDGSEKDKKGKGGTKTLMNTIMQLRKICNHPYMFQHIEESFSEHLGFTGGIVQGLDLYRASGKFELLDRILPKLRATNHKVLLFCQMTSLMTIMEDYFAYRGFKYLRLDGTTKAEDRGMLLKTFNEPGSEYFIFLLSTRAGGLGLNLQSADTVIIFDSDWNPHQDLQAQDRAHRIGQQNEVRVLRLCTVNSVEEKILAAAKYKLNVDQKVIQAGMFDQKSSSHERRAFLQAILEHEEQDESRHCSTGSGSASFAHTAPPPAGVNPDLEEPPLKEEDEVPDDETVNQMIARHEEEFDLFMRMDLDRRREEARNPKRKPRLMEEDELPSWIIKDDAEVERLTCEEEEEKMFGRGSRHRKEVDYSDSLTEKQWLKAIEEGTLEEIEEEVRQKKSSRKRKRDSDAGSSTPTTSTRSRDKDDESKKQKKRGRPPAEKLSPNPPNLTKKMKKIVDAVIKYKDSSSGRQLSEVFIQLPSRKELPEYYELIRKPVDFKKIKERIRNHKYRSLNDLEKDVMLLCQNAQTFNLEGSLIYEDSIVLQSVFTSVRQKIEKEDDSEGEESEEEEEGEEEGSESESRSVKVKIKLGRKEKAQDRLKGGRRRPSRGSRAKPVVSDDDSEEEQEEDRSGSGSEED
inactive: [1] 0.052 | [3] 0.178 | [5] 0.127 | [7] 0.112 | [8] -0.076 | [9] -0.101

SLC12A6 isoform 2 (UniProt Q9UHW9)
Sequence of UniProt Q9UHW9 (Q9UHW9 whole entry, looked up): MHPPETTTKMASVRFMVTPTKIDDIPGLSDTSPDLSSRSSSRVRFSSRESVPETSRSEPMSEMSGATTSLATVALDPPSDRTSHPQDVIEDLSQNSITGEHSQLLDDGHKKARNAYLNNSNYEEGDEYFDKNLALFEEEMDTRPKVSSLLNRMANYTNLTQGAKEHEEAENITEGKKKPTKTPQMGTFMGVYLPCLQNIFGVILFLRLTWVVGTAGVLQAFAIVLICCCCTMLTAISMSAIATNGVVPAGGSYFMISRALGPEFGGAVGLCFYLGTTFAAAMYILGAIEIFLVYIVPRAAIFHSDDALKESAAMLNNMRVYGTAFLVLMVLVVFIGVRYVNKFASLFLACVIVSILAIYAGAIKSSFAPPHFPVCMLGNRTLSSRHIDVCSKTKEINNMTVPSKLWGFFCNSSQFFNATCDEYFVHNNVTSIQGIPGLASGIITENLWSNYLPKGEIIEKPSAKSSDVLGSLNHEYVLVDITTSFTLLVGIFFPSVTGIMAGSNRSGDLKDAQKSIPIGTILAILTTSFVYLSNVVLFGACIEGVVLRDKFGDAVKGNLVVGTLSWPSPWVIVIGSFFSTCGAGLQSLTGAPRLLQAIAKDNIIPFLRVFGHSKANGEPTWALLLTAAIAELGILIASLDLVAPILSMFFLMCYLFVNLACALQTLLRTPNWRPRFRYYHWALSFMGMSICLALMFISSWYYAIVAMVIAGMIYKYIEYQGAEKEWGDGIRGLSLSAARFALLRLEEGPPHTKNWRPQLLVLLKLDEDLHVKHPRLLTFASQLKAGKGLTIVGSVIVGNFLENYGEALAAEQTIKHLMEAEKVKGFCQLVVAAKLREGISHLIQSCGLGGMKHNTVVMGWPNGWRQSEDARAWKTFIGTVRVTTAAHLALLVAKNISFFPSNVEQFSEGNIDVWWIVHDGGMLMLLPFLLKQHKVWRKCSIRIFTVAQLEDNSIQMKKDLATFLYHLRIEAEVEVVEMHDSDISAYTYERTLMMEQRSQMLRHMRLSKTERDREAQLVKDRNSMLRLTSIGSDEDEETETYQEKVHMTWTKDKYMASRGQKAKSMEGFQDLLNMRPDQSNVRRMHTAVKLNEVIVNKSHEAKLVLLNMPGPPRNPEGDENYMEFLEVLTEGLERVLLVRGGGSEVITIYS
inactive: [1] 0.013 | [3] 0 | [5] -0.019 | [7] -0.139 | [8] -0.049 | [9] 0.089

SLC25A36 (UniProt Q96CQ1)
Sequence of UniProt Q96CQ1 (Q96CQ1 whole entry, looked up): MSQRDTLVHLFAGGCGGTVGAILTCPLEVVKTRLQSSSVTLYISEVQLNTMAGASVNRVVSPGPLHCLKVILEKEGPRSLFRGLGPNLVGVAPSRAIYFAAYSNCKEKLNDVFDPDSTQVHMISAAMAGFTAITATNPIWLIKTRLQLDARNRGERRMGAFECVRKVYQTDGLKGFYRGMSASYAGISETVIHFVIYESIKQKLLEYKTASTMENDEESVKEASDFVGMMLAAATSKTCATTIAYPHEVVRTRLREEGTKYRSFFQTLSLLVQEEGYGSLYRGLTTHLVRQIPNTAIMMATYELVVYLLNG
inactive: [1] -0.021 | [2] 0.024 | [3] 0.08 | [4] -0.129 | [5] 0.041 | [6] 0.027 | [7] -0.027 | [8] -0.026 | [9] 0.038

SRC isoform 2 (UniProt P12931)
Sequence of UniProt P12931 (P12931 whole entry, looked up): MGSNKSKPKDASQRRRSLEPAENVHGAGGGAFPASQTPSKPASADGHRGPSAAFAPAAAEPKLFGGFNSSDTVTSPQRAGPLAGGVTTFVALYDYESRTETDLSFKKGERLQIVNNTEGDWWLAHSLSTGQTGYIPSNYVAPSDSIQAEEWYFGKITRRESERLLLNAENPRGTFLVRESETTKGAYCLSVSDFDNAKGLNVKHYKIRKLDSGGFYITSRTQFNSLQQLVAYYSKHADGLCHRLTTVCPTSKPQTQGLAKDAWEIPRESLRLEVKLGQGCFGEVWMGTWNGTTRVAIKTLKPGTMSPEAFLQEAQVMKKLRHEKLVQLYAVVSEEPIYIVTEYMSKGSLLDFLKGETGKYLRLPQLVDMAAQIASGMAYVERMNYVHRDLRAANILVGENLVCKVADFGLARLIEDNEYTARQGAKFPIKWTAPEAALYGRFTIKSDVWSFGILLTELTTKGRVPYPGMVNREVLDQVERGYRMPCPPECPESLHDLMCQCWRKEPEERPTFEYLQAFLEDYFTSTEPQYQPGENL
inactive: [1] -0.073 | [3] 0.028 | [10] 0.102 | [5] -0.063 | [7] -0.018 | [8] -0.069 | [9] 0.034

SPA17 (UniProt Q15506)
Sequence of UniProt Q15506 (Q15506 whole entry, looked up): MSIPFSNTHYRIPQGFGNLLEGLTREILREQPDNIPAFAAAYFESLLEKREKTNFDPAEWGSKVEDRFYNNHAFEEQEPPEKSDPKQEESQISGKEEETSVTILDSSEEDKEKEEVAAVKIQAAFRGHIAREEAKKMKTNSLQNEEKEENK
inactive: [2] -0.047 | [4] 0.01 | [10] -0.033 | [5] -0.018 | [6] -0.106 | [7] -0.076 | [8] -0.029 | [9] 0

SLC41A1 (UniProt Q8IVJ1)
Sequence of UniProt Q8IVJ1 (Q8IVJ1 whole entry, looked up): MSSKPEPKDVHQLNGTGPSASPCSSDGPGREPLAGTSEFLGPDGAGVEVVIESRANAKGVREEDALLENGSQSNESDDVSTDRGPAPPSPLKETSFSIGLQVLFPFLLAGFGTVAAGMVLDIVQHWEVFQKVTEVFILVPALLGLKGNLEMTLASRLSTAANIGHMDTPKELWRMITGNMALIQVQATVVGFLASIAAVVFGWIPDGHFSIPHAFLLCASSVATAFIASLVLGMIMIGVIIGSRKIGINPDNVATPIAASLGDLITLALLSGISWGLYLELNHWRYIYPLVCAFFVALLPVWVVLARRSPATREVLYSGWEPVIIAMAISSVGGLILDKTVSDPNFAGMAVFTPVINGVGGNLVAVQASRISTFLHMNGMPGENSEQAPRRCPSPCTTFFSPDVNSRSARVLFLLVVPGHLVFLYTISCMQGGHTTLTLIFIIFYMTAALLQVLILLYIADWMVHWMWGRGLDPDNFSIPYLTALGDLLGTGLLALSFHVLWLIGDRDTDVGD
inactive: [1] 0.176 | [3] -0.042 | [5] 0.018 | [7] 0.024 | [8] -0.014 | [9] -0.008
